SMILES strings stand for the structures. Records with an inconclusive call do not appear. Activity calls are given as the source filed them. Unless noted, calls follow the shape of the dose curve; as a rule, active = well fitted curve in the direction sought with a large enough effect in the repeat runs; inconclusive = weak or mixed curves; inactive = no such curve, though single readings can be large; an effect the other way counts as inactive or inconclusive.

Assay [1] is described as follows: qHTS assay to identify aromatase inhibitors - cell viability counter screen (AID 743084).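 Also: cells stimulated with testosterone during compound exposure; nearly all actives have a fitted effect of over 55% in size.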 Also: potency is read from the fitted curve at half-maximal effect. For orientation: Quantitative high-throughput screening tests each substance at several concentrations.
Assay [2] deals with Aryl hydrocarbon receptor (Homo sapiens) (UniProt P35869). The assay can be described thus: qHTS assay to identify small molecule that activate the aryl hydrocarbon receptor (AhR) signaling pathway (AID 743085).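 Also: HG2L7.5c1 human HepG2 liver cells with stably integrated DRE-driven firefly reporter; series mostly up to about 70 µM; nearly all actives have a fitted effect of over 15% in size.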 Summed up: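 24 h compound exposure, 37C, HepG2-derived HG2L7.5c1 cells with DRE-responsive luciferase. Readouts: fluorescence viability, then luminescence at room temperature after 30 min.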

Assay [3] in a line: qHTS assay to identify small molecule that activate the aryl hydrocarbon receptor (AhR) signaling pathway - cell viability counter screen (AID 743086). Also: nearly all actives have a fitted effect of over 45% in size. Also: potency is read from the fitted curve at half-maximal effect. Summed up: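 HepG2-AhR-luc (HG2L7.5c1) cells, 4000/well, treated 24 h at 37 C with compound; viability measured as CellTiter-Fluor fluorescence after 30 min in the same wells as the luciferase read.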
Assay [4] concerns the target Peroxisome proliferator-activated receptor gamma (Homo sapiens) (UniProt P37231). Description: qHTS assay to identify small molecule agonists of the peroxisome proliferator-activated receptor gamma (PPARg) signaling pathway (AID 743094; active = well fitted activation curve with a large enough effect in the signal ratio in the repeat runs, not every such curve was filed as active; the % refers to the signal ratio). Summed up:
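Following 5 h plating at 37C, PPARg-bla HEK293H cells receive compound or DMSO for 17 h; fluorescence intensity is recorded after LiveBLAzer B/G loading for 1 h at room temperature.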

Assay [5] can be described thus: qHTS assay for small molecule agonists of the antioxidant response element (ARE) signaling pathway - cell viability counter screen (AID 743203; calls by dose curve; also: nearly all actives have a fitted effect of over 55% in size; also: potency is read from the fitted curve at half-maximal effect). Summed up: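 Compounds in DMSO were pinned onto ARE-bla HepG2 cells plated 5 hrs earlier at 2,000 cells/well. Sixteen hours later at 37C/5% CO2, CellTiter-Glo was added and luminescence measured after 30 min at room temperature.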

Assay [6] can be described thus: qHTS assay for small molecule activators of the heat shock response signaling pathway - cell viability counter screen (AID 743209). Also: nearly all actives have a fitted effect of over 50% in size. Also: potency is read from the fitted curve at half-maximal effect. The essentials: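 Counter screen for cytotoxicity in HeLa HSE-bla reporter cells. Treatment was 5 h at 37 C; viability was detected by luminescent ATP assay (CellTiter-Glo) in the same wells as the beta-lactamase read.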
Assay [7] is described as follows: qHTS assay for small molecule activators of the heat shock response signaling pathway (AID 743210; active = well fitted activation curve with a large enough effect in the signal ratio in the repeat runs, with a control signal flat, not every such curve was filed as active; the % refers to the signal ratio;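 also: HeLa cells with beta-lactamase reporter driven by heat shock elements; series mostly up to about 63 µM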). Summed up:
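Quantitative high-throughput format using an engineered HeLa line in which heat shock response elements drive beta-lactamase; after 5 h with compound, cells received a B/G FRET substrate and fluorescence was read.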

Assay [8] can be described thus: qHTS assay to identify small molecule agonists of the peroxisome proliferator-activated receptor delta (PPARd) signaling pathway - cell viability counter screen (AID 743211). Also: nearly all actives have a fitted effect of over 55% in size. Also: potency is read from the fitted curve at half-maximal effect. The essentials: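 Luminescent ATP viability assay (CellTiter-Glo, 30 min RT) in UAS-bla HEK293H cells carrying the PPAR delta reporter construct, 3000 cells/well, after a 17 h compound treatment at 37 C.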

Assay [9] has as its target Peroxisome proliferator-activated receptor delta (Homo sapiens) (UniProt Q03181). Description: qHTS assay to identify small molecule agonists of the peroxisome proliferator-activated receptor delta (PPARd) signaling pathway (AID 743212; calls by dose curve). Summed up: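 Quantitative high-throughput agonist screen in a HEK293H beta-lactamase reporter line under UAS control. Compounds in DMSO, at 37 C. Fluorescence read after 2 h with FRET substrate at room temperature.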

Assay [10] has the same target. Description: qHTS assay to identify small molecule antagonists of the peroxisome proliferator-activated receptor delta (PPARd) signaling pathway (AID 743215; active = well fitted inhibition curve with a large enough effect in the signal ratio in the repeat runs, not every such curve was filed as active; the % refers to the signal ratio;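 also: cells stimulated with agonist L165041 at 300 nM final during compound exposure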; also: potency is read from the fitted curve at half-maximal effect). The essentials:
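With L165041 present at 300 nM final, compounds were incubated 17 h at 37 C on PPARd UAS-bla HEK293H cells. A FRET-based beta-lactamase substrate was then applied for 2 h at room temperature and fluorescence intensity recorded.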

Assay [11] is described as follows: qHTS assay to identify small molecule agonists of the farnesoid-X-receptor (FXR) signaling pathway - cell viability counter screen (AID 743218). Also: nearly all actives have a fitted effect of over 45% in size. Also: potency is read from the fitted curve at half-maximal effect. The essentials:
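After 16 h at 37 C with test compounds, FXR-bla HEK 293T cells were given LiveBLAzer B/G substrate for 2 h at RT and then CellTiter-Glo; luminescence was taken after 30 min.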

Assay [12] concerns the target Bile acid receptor (Homo sapiens) (UniProt Q96RI1). The assay can be described thus: qHTS assay to identify small molecule agonists of the farnesoid-X-receptor (FXR) signaling pathway (AID 743220; active = well fitted activation curve with a large enough effect in the signal ratio in the repeat runs, not every such curve was filed as active; the % refers to the signal ratio). Summed up:
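Beta-lactamase reporter under UAS control in GeneBLAzer FXR HEK 293T cells (5000/well) measured with LiveBLAzer FRET substrate after 2 h at room temperature. Compound exposure lasted 16 h at 37C.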

Assay [13] has as its target Vitamin D3 receptor (Homo sapiens) (UniProt P11473). The assay can be described thus: qHTS assay to identify small molecule agonists of the vitamin D receptor (VDR) signaling pathway (AID 743222; calls by dose curve). The essentials:
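VDR-bla cells were seeded, left 4 h, treated with compounds in DMSO for 16 h, incubated 2 h at RT with B/G FRET substrate, and read for fluorescence.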

Assay [14] shares this target. The assay can be described thus: qHTS assay to identify small molecule antagonists of the vitamin D receptor (VDR) signaling pathway (AID 743223; active = well fitted inhibition curve with a large enough effect in the signal ratio in the repeat runs, not every such curve was filed as active; the % refers to the signal ratio; also: potency is read from the fitted curve at half-maximal effect). The essentials: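 Agonist 1alpha,25-dihydroxyvitamin D3 (3 nM in well) was added with each compound to VDR-bla cells preincubated 4 h. Cells stood 16 h at 37C, then FRET substrate 2 h at room temperature; fluorescence intensity recorded.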

Assay [15] is described as follows: qHTS assay to identify small molecule antagonists of the farnesoid-X-receptor (FXR) signaling pathway - cell viability counter screen (AID 743221; active = well fitted cell-killing curve with a large enough effect in the repeat runs, not every such curve was filed as active; also: nearly all actives have a fitted effect of over 50% in size; also: potency is read from the fitted curve at half-maximal effect). The essentials: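 In GeneBLAzer FXR-UAS-bla HEK 293T cells stimulated with 50 uM chenodeoxycholic acid (final), compounds acted for 16 h at 37 C. Viability was assessed afterwards by CellTiter-Glo luminescence.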
Assay [16] is described as follows: qHTS assay to identify small molecule antagonists of the peroxisome proliferator-activated receptor gamma (PPARg) signaling pathway - cell viability counter screen (AID 743194). Also: nearly all actives have a fitted effect of over 55% in size. Also: potency is read from the fitted curve at half-maximal effect. The essentials:
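Cytotoxicity counter screen in PPARg-bla HEK293H cells, same wells as reporter assay. Compounds plus 50 nM rosiglitazone (final) for 17 h at 37 C, then viability read by CellTiter-Glo luminescence.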

A short description of assay [17]: qHTS assay to identify small molecule antagonists of the peroxisome proliferator-activated receptor delta (PPARd) signaling pathway - cell viability counter screen (AID 743213). Also: nearly all actives have a fitted effect of over 50% in size. Also: potency is read from the fitted curve at half-maximal effect. Summed up: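 In this counter screen, HEK293H cells carrying a UAS-beta-lactamase reporter are co-treated with test compounds and 300 nM L165041 (final) for 17 h at 37 C; cell viability is quantified by CellTiter-Glo luminescence.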

For assay [18], the target named is Bile acid receptor (Homo sapiens) (UniProt Q96RI1). The assay can be described thus: qHTS assay to identify small molecule antagonists of the farnesoid-X-receptor (FXR) signaling pathway (AID 743217; active = well fitted inhibition curve with a large enough effect in the signal ratio in the repeat runs, not every such curve was filed as active; the % refers to the signal ratio; also: potency is read from the fitted curve at half-maximal effect). The essentials: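 In this cell-based antagonist screen, inhibition of CDCA-driven (50 uM final) UAS-beta-lactamase expression in HEK 293T cells was measured by FRET fluorescence following 16 h compound exposure at 37 °C.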
Bile acid receptor (Homo sapiens), sequence (Q96RI1 whole entry, looked up): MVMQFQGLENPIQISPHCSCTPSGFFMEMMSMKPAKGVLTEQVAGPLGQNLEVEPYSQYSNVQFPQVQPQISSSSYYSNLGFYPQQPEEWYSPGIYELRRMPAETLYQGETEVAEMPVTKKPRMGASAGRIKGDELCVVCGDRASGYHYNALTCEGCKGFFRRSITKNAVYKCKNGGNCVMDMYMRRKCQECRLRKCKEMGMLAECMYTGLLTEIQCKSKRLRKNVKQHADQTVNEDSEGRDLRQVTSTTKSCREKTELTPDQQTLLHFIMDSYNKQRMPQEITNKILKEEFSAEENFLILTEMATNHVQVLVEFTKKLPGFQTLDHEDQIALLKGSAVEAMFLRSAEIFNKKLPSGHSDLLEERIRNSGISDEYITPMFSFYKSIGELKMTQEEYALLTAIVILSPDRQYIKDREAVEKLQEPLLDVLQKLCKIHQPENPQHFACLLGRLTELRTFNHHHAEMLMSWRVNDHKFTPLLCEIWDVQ

Aryl hydrocarbon receptor (Homo sapiens), sequence (P35869 whole entry, looked up): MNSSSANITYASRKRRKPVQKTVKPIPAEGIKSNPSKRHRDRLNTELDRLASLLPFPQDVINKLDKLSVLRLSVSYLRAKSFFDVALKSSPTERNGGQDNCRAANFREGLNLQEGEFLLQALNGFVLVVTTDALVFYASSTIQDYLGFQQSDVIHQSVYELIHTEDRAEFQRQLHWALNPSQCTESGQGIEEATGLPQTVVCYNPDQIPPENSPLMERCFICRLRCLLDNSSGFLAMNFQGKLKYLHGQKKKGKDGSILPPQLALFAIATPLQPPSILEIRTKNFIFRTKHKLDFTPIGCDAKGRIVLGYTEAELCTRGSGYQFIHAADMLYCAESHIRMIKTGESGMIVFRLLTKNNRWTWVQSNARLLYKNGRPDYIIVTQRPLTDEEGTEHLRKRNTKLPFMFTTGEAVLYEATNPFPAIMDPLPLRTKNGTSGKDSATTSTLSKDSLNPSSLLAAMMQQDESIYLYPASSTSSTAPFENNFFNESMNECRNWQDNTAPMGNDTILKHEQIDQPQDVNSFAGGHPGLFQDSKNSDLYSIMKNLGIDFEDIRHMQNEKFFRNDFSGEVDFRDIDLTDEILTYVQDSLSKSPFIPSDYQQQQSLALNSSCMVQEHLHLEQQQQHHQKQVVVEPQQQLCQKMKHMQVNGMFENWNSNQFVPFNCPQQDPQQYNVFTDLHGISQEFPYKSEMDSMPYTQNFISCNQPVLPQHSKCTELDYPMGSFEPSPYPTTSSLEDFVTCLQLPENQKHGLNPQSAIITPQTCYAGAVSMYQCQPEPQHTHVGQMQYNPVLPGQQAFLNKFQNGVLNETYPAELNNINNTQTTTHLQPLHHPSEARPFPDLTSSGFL
Peroxisome proliferator-activated receptor delta (Homo sapiens), sequence (Q03181 whole entry, looked up): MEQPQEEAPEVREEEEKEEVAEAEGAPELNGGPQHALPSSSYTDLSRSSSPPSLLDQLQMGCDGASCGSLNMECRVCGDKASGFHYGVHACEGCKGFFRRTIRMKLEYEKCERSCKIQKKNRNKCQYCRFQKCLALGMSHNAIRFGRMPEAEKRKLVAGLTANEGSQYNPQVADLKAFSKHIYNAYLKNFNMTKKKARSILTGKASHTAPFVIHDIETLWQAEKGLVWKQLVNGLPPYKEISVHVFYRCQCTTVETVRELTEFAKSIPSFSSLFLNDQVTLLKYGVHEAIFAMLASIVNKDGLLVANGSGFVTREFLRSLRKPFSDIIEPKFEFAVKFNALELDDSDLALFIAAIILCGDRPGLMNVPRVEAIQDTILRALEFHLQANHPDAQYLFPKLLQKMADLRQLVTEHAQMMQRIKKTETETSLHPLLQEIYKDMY
Vitamin D3 receptor (Homo sapiens), sequence (P11473 whole entry, looked up): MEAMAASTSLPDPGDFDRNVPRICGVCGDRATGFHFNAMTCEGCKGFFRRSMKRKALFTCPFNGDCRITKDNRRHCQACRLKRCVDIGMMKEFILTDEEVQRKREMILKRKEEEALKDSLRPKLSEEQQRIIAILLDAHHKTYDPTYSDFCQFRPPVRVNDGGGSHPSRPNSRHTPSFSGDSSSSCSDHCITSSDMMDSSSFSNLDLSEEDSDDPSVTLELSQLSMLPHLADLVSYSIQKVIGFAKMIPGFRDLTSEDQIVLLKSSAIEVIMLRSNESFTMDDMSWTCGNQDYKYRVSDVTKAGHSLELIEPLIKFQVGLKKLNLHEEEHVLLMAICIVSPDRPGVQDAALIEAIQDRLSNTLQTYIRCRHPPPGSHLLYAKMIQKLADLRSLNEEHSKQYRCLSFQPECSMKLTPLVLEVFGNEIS
Peroxisome proliferator-activated receptor gamma (Homo sapiens), sequence (P37231 whole entry, looked up): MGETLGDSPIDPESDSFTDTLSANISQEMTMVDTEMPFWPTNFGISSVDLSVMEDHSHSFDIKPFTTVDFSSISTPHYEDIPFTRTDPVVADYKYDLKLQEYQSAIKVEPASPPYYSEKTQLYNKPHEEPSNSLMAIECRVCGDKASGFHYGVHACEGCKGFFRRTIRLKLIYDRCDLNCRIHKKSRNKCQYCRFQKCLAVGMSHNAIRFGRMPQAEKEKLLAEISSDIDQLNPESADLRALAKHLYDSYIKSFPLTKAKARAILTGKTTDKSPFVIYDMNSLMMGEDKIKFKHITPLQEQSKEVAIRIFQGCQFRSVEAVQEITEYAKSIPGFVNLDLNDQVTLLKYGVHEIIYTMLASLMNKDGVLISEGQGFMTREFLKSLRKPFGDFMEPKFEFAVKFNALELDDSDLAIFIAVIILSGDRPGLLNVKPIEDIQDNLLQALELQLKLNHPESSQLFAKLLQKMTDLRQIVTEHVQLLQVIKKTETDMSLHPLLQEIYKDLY

As for `CCCCN(CCCC)CCC(O)c1cc2c(Cl)cc(Cl)cc2c2cc(C(F)(F)F)ccc12` (stereo not drawn), the Potency entry in assay [1], in assay [2], in [3], in [4], in assay [5] and in [6] was “inactive” throughout. Further, the Potency entry in assay [7], in [10], in assay [12], in assay [13] and in assay [14] was “inactive” throughout. Further, the Potency in assay [8] is 33.5 µM (active); in assay [11], 29.8 µM (active). Also, the result in assay [9] was inactive.

Consider `S=P(N1CC1)(N1CC1)N1CC1`, for which the Potency result in assay [1], in [2], in assay [3], in [4], in assay [8] and in assay [12] was “inactive” throughout. For the same molecule, in assay [15], the Potency result was “inactive”. Also, the outcome in assay [9] was inactive.

Regarding `O[C@@H](c1cc(C(F)(F)F)nc2c(C(F)(F)F)cccc12)[C@H]1CCCCN1`, the Potency in assay [1] is 26.6 µM (active); in [3] it was 29.8 µM (active); in [16], 29.8 µM (active); in [5] it was 29.8 µM (active); in assay [8] it was 10.6 µM (active); in assay [17] it was 8.41 µM (active). Further, the Potency in assay [10] was 13.3 µM (active); in assay [11], 13.3 µM (active); in assay [15] it was 26.6 µM (active). The Potency entry in assay [2], in assay [6] and in [12] was “inactive” throughout.

`O=C1C=CC(=O)N1c1ccccc1`: the Potency was 9.69 µM (active) in [1]; 61.1 µM (active) in assay [3]; 13.8 µM (active) in assay [16]; 12.2 µM (active) in assay [5]; 21.9 µM (active) in [6]; 15.5 µM (active) in assay [8]. In addition, the Potency in assay [17] was 15.5 µM (active); in [18], 54.9 µM (active); in assay [11], 49 µM (active); in assay [14], 12.3 µM (active). Also, the Potency entry in assay [2] is “inactive”.

Consider `C=C[C@](C)(O)CC[C@@H]1[C@@]2(C)CCCC(C)(C)[C@@H]2CC[C@@]1(C)O`, for which the Potency in assay [1] is 61.1 µM (active); in [16], 49 µM (active); in assay [5], 77 µM (active); in [6], 43.6 µM (active); in assay [8] it was 54.9 µM (active); in [17] it was 34.7 µM (active). In addition, the Potency in [18] was 49 µM (active). The Potency result in assay [2] and in [3] was “inactive” each time. In addition, in assay [9], the result was inactive.

`CCC(C)c1cc([N+](=O)[O-])cc([N+](=O)[O-])c1OC(=O)OC(C)C` (stereo not drawn): the Potency is 54.5 µM (active) in [1]; 43.3 µM (active) in assay [3]; 49 µM (active) in [16]; 24.3 µM (active) in assay [5]; 21.9 µM (active) in [6]. The Potency result in [2] was “inactive”.

As to `Oc1ccc(-c2ccccc2)c(Cl)c1`, the Potency entry in [1], in [2], in assay [3], in [4], in assay [5] and in [6] was “inactive” throughout. In addition, the Potency entry in assay [8], in [17], in assay [10], in assay [11], in [15] and in assay [13] was “inactive” each time. In addition, the Potency result in [14] was “inactive”. Also, the molecule was called inactive in assay [9].

As for `Clc1ccccc1CN1CCc2sccc2C1`, the Potency entry in assay [1], in [2], in assay [3], in [16], in assay [6] and in assay [17] was “inactive” each time. Further, the Potency result in assay [11] and in assay [15] was “inactive” in each case.

As to `CCCCCCCCCCCCCC[n+]1ccccc1`, the Potency is 54.5 µM (active) in [1]; 54.5 µM (active) in assay [3]; 17.4 µM (active) in assay [16]; 27.3 µM (active) in assay [5]; 30.9 µM (active) in [6]; 24.5 µM (active) in assay [8]. Further, the values for the Potency in assay [17], in assay [15] and in [14] were 24.5 µM (active), 54.9 µM (active) and 43.6 µM (active), respectively. In addition, the Potency entry in [2] is “inactive”.

For `CSc1c(Cl)c(Cl)c(Cl)c(Cl)c1Cl`, the Potency entry in assay [1], in assay [2], in assay [3], in [4], in assay [17] and in [12] was “inactive” throughout. Besides, the Potency entry in assay [15], in assay [13] and in [14] was “inactive” throughout. For the same molecule, in assay [8], the Potency is 54.6 µM (active).

For the origin of these results see PubChem BioAssay (Tox21).
